“And” between values parts separate entries of the source, which are not always exact repeats. Equal values may be shown once.
Assay: viability loss with induced miR-34 in A549 – imaging, A549 dox-inducible miR-34, nuclei and caspase counts, primary screen (AID 1347080); further: test concentration not given here
Conditions: A549 miR-34 inducible, Hoechst nuclei count, 48 h; measured here: total cells with miR-34 induction; stronger effect = lower value

| Compound | cell count |
| --- | --- |
| C[C@H](N)Cc1cccc(C(F)(F)F)c1 | 10400 |
| CCCCC/C=C\C/C=C\CCCCCCCC(=O)NCCO | 5710 and 5830 |
| C=CCN1C[C@@H](C)N([C@H](c2ccc(C(=O)N(CC)CC)cc2)c2cccc(OC)c2)C[C@@H]1C | 8780 |
| N#CC(=Cc1ccc(O)c(O)c1)C(N)=S | 9410 |
| N[C@@]1(C(=O)O)CC[C@@H](C(=O)O)C1 | 10500 |
| CCCC[C@H]1C(=O)O[C@H](C)[C@H](NC(=O)c2cccc(NC=O)c2OC)C(=O)O[C@@H](C)[C@@H]1OC(=O)CC(C)C | 869 |
| CCNC(=O)[C@H]1O[C@@H](n2cnc3c(N)ncnc32)C(O)[C@H]1O (stereo not given in full) | 9250 |
| CCCCC/C=C\C/C=C\C/C=C\CCCCCCC(=O)NCCO | 5830 and 6550 |
| CCCCCCCCCCCCCCCCOC[C@@H](COP(=O)([O-])OCC[N+](C)(C)C)OC(C)=O | 4960 |
| O=C(NC1CN2CCC1CC2)c1cc2ccoc2cn1 (stereo not given) | 10200 |
| C[C@@H]1O[C@H](C[N+](C)(C)C)C[C@H]1O | 10900 |
| COC[C@H]([C@@H](O)[C@@H](O)C(=O)NCC[C@@H](C)c1nc(/C=C/C[C@H]2OC3(C[C@H](O)[C@H]2C)OC([C@@H](C[C@@H](O)[C@@H](C)[C@@H](O)[C@@H](C)/C=C(C)/C(C)=C/C=C/C(C)=C\C#N)OC)[C@@H](OP(=O)(O)O)C3(C)C)co1)N(C)C (stereo not given in full) | 250 |
| CCCCC[C@@H](/C=C/C=C\CCCCCCCC(=O)O)OO | 5710 |
| C=CCN1CCC23c4c5ccc(O)c4O[C@H]2C(=O)CC[C@@]3(O)C1C5 (stereo not given in full) | 11300 |
| CCCCC/C=C\C/C=C\C/C=C\C/C=C\CCCC(=O)NCCO | 6110 and 5070 |
| CC(C)(O)[C@H]1O[C@H]2CC[C@@]3(C)[C@@](O)(CC[C@H]4Cc5c([nH]c6ccccc56)[C@@]43C)C2=CC1=O | 3780 |
| CCCCC/C=C\C[C@@H](/C=C/C=C\C/C=C\CCCC(=O)O)OO | 5520 |
| N#CC(C#N)=Cc1ccc(O)cc1 | 5450 |
| CCCCC/C=C\C/C=C\C/C=C\C=C\[C@H](CCCC(=O)O)OO | 5950 |
| CC(N)c1cccc(Cl)c1Cl (stereo not given) | 10200 |

| Compound | cell count |
| --- | --- |
| CN1CCC[C@@H]1Cc1c[nH]c2ccc(Nc3ncccc3[N+](=O)[O-])cc12 | 7590 |
| Oc1ccc2c3c1O[C@H]1c4[nH]c5ccccc5c4C[C@@]4(O)C(C2)N(CC2CC2)CCC314 (stereo not given in full) | 8190 |
| COc1cc(C(O)CN)ccc1O (stereo not given) | 11000 |
| C[C@@H]1O[C@@H](O[C@H]2C[C@@H](O)[C@]3(CO)[C@@H]4C(CC[C@]3(O)C2)[C@@]2(O)CC[C@H](C3COC(=O)C3)[C@@]2(C)C[C@H]4O)[C@H](O)[C@H](O)[C@H]1O (stereo not given in full) | 370 |
| CN1CC[C@@]2(C)c3cc(OC(=O)Nc4ccccc4)ccc3N(C)[C@@H]12 | 10200 |
| CCCCCC1OC1C/C=C\CCCCCCCC(=O)O (stereo not given) | 5980 |
| c1ccc2cc(CC3=NCCN3)ccc2c1 | 11100 |
| CC(C)(C)OC(=O)NC1[C@H]2CNC[C@@H]12 (stereo not given in full) | 11400 |
| NC1CC1c1ccccc1 (stereo not given) | 10200 and 8220 |
| NC(CCP(=O)(O)O)C(=O)O (stereo not given) | 10400 |
| CCCCC/C=C\C/C=C\C/C=C\C/C=C\CCCC(N)=O | 6020 and 5980 |
| CCCCC[C@@H](/C=C/C=C\C/C=C\C/C=C\CCCC(=O)O)OO | 5790 |
| COc1ccc2c(c1)C13CCCCC1C(C2)N(C)CC3 (stereo not given) | 10100 |
| C=CCN1CC[C@]23CCCCC2[C@H]1Cc1ccc(O)cc13 (stereo not given in full) | 10900 |
| CCCCC/C=C\C=C\[C@H](CCCCCCCC(=O)O)OO | 5880 |
| O=C1CC[C@@]2(O)C3Cc4ccc(O)c5c4C2(CCN3CC2CC2)[C@H]1O5 (stereo not given in full) | 11300 |
| NC(CP(=O)(O)O)C(=O)O (stereo not given) | 10500 |
| C[C@]12Cc3cn4c(nc3C=C1CCC1C2CC[C@@]2(C)[C@H]1CC[C@@]2(O)C#N)nc1ccccc14 (stereo not given in full) | 1380 |
| CCCCCCCCCCCCCC(=O)O[C@@H]1[C@@H](C)[C@@]2(O)[C@@H](C=C(CO)C[C@@]3(O)C(=O)C(C)=C[C@@H]23)C2C(C)(C)[C@@]21OC(C)=O (stereo not given in full) | 418 |
| CCCCC/C=C\C/C=C\C/C=C\C/C=C\CCCCCC(=O)NCCO | 5810 and 5940 |

Same assay, conditions: A549 miR-34 inducible, Hoechst nuclei count, 48 h; measured here: total cells without miR-34 induction

| Compound | cell count |
| --- | --- |
| C[C@H](N)Cc1cccc(C(F)(F)F)c1 | 11000 |
| CCCCC/C=C\C/C=C\CCCCCCCC(=O)NCCO | 5220 and 5490 |
| C=CCN1C[C@@H](C)N([C@H](c2ccc(C(=O)N(CC)CC)cc2)c2cccc(OC)c2)C[C@@H]1C | 7950 |
| N#CC(=Cc1ccc(O)c(O)c1)C(N)=S | 9590 |
| N[C@@]1(C(=O)O)CC[C@@H](C(=O)O)C1 | 10000 |
| CCCC[C@H]1C(=O)O[C@H](C)[C@H](NC(=O)c2cccc(NC=O)c2OC)C(=O)O[C@@H](C)[C@@H]1OC(=O)CC(C)C | 680 |
| CCNC(=O)[C@H]1O[C@@H](n2cnc3c(N)ncnc32)C(O)[C@H]1O (stereo not given in full) | 8960 |
| CCCCC/C=C\C/C=C\C/C=C\CCCCCCC(=O)NCCO | 5990 and 5800 |
| CCCCCCCCCCCCCCCCOC[C@@H](COP(=O)([O-])OCC[N+](C)(C)C)OC(C)=O | 5620 |
| O=C(NC1CN2CCC1CC2)c1cc2ccoc2cn1 (stereo not given) | 10300 |
| C[C@@H]1O[C@H](C[N+](C)(C)C)C[C@H]1O | 10400 |
| COC[C@H]([C@@H](O)[C@@H](O)C(=O)NCC[C@@H](C)c1nc(/C=C/C[C@H]2OC3(C[C@H](O)[C@H]2C)OC([C@@H](C[C@@H](O)[C@@H](C)[C@@H](O)[C@@H](C)/C=C(C)/C(C)=C/C=C/C(C)=C\C#N)OC)[C@@H](OP(=O)(O)O)C3(C)C)co1)N(C)C (stereo not given in full) | 312 |
| CCCCC[C@@H](/C=C/C=C\CCCCCCCC(=O)O)OO | 5820 |
| C=CCN1CCC23c4c5ccc(O)c4O[C@H]2C(=O)CC[C@@]3(O)C1C5 (stereo not given in full) | 10600 |
| CCCCC/C=C\C/C=C\C/C=C\C/C=C\CCCC(=O)NCCO | 6130 and 5160 |
| CC(C)(O)[C@H]1O[C@H]2CC[C@@]3(C)[C@@](O)(CC[C@H]4Cc5c([nH]c6ccccc56)[C@@]43C)C2=CC1=O | 3460 |
| CCCCC/C=C\C[C@@H](/C=C/C=C\C/C=C\CCCC(=O)O)OO | 6220 |
| N#CC(C#N)=Cc1ccc(O)cc1 | 5070 |
| CCCCC/C=C\C/C=C\C/C=C\C=C\[C@H](CCCC(=O)O)OO | 6010 |
| CC(N)c1cccc(Cl)c1Cl (stereo not given) | 9670 |

| Compound | cell count |
| --- | --- |
| CN1CCC[C@@H]1Cc1c[nH]c2ccc(Nc3ncccc3[N+](=O)[O-])cc12 | 7510 |
| Oc1ccc2c3c1O[C@H]1c4[nH]c5ccccc5c4C[C@@]4(O)C(C2)N(CC2CC2)CCC314 (stereo not given in full) | 8080 |
| COc1cc(C(O)CN)ccc1O (stereo not given) | 10500 |
| C[C@@H]1O[C@@H](O[C@H]2C[C@@H](O)[C@]3(CO)[C@@H]4C(CC[C@]3(O)C2)[C@@]2(O)CC[C@H](C3COC(=O)C3)[C@@]2(C)C[C@H]4O)[C@H](O)[C@H](O)[C@H]1O (stereo not given in full) | 430 |
| CN1CC[C@@]2(C)c3cc(OC(=O)Nc4ccccc4)ccc3N(C)[C@@H]12 | 10600 |
| CCCCCC1OC1C/C=C\CCCCCCCC(=O)O (stereo not given) | 6070 |
| c1ccc2cc(CC3=NCCN3)ccc2c1 | 10500 |
| CC(C)(C)OC(=O)NC1[C@H]2CNC[C@@H]12 (stereo not given in full) | 10800 |
| NC1CC1c1ccccc1 (stereo not given) | 10400 and 9270 |
| NC(CCP(=O)(O)O)C(=O)O (stereo not given) | 9940 |
| CCCCC/C=C\C/C=C\C/C=C\C/C=C\CCCC(N)=O | 5750 and 5890 |
| CCCCC[C@@H](/C=C/C=C\C/C=C\C/C=C\CCCC(=O)O)OO | 5950 |
| COc1ccc2c(c1)C13CCCCC1C(C2)N(C)CC3 (stereo not given) | 9710 |
| C=CCN1CC[C@]23CCCCC2[C@H]1Cc1ccc(O)cc13 (stereo not given in full) | 10000 |
| CCCCC/C=C\C=C\[C@H](CCCCCCCC(=O)O)OO | 6320 |
| O=C1CC[C@@]2(O)C3Cc4ccc(O)c5c4C2(CCN3CC2CC2)[C@H]1O5 (stereo not given in full) | 10300 |
| NC(CP(=O)(O)O)C(=O)O (stereo not given) | 10400 |
| C[C@]12Cc3cn4c(nc3C=C1CCC1C2CC[C@@]2(C)[C@H]1CC[C@@]2(O)C#N)nc1ccccc14 (stereo not given in full) | 1350 |
| CCCCCCCCCCCCCC(=O)O[C@@H]1[C@@H](C)[C@@]2(O)[C@@H](C=C(CO)C[C@@]3(O)C(=O)C(C)=C[C@@H]23)C2C(C)(C)[C@@]21OC(C)=O (stereo not given in full) | 618 |
| CCCCC/C=C\C/C=C\C/C=C\C/C=C\CCCCCC(=O)NCCO | 5700 and 5690 |
